Measurements published in PubChem BioAssay (NCATS).
Results filed as inconclusive are left out. A number with no mark means an inactive call. Calls of active or inactive are those of the source. Calls come from the whole dose curve; as a rule, active = well fitted inhibition curve with a large enough effect; inconclusive = small, poorly fitted or top-dose-only effect; inactive = no such curve, though single readings can be large or run the other way.

test: qHTS to identify inhibitors of the type 1 interferon - major histocompatibility complex class I in skeletal muscle: primary screen against the NCATS Mechanism Interrogation Plate v5.0 (MIPE) Libary (AID 1347411); conditions: iHSKM cells + IFN-b, HiBiT-tagged MHC-I luminescence, 24 h; series mostly up to 45.8 µM; activity change, negative = inhibition: at the top concentration; note: nearly all actives have a fitted effect of over 65% in size;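 for activity change, negative = inhibition: plate controls were vehicle for no effect and reference inhibitor for full effect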
Procedure, shortened: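 HLA-B HiBit myoblasts, dexamethasone-free medium + 4 ng/ml IFN-b, 24 h compound, 11-pt 1:3 from 46 uM final. Readout: Nano-Glo HiBiT lytic luminescence after 10 min lysis, RT.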
Potency is the fitted concentration of half-maximal effect.

Structure (SMILES) | activity change, negative = inhibition [%] | Potency
C[C@]12CC[C@H]3[C@@H](CCC4=CC(=O)CC[C@@]43C)[C@H]1CC[C@H]2OC(=O)CCC1CCCC1 | -28.2 | 
O=c1cccc2n1CC1CNC[C@H]2C1 | -0.833 | 
CSCC[C@@H](NC(=O)[C@@H](Cc1ccccc1)NC(=O)CNC(=O)CNC(=O)[C@@H](N)Cc1ccc(O)cc1)C(=O)O | 13.8 | 
O=S(=O)(F)Cc1ccccc1 | -4.65 | 
CC1=C(O)C(=O)C=C2C1=CC=C1[C@@]2(C)CC[C@@]2(C)[C@@H]3C[C@](C)(C(=O)O)CC[C@]3(C)CC[C@]12C |  | 829 nM (active)
O=c1[nH]c2ccccc2n1C1CCN(Cc2ccc(-c3[nH]c4cc5ncnc5cc4nc3-c3ccccc3)cc2)CC1 | -6.52 | 
CC(=O)Nc1ccc(OC[C@](C)(O)C(=O)Nc2ccc([N+](=O)[O-])c(C(F)(F)F)c2)cc1 | -4.39 | 
CCc1c(C(=O)C(N)=O)c2c(OCC(=O)O)cccc2n1Cc1ccccc1 | 0.129 | 
CCNC(=O)CC1N=C(c2ccc(Cl)cc2)c2cc(OC)ccc2-n2c(C)nnc21 (centres undefined) | -16.7 | 
C[C@](O)(COc1ccc(C#N)cc1)C(=O)Nc1ccc(C#N)c(C(F)(F)F)c1 | -17.2 | 
O=C(O)CNC(=O)c1c(O)c2ccccc2n(Cc2ccccc2)c1=O | -19.4 | 
O=C(Oc1ccc([N+](=O)[O-])cc1)N1CCC(C(O)(c2ccc3c(c2)OCO3)c2ccc3c(c2)OCO3)CC1 | 0.0666 | 
C[C@]12CC[C@@H]3[C@@H](CCC4=CC(=O)CC[C@@H]43)[C@@H]1CC[C@@H]2OC(=O)CCc1ccccc1 | 0.252 | 
CCNC(=O)C[C@@H]1N=C(c2ccc(Cl)cc2)c2cc(OC)ccc2-n2c(C)nnc21 | -20.1 | 
